Experimental data published in PubChem BioAssay (Tox21).
Results filed as inconclusive are left out. Calls of active or inactive are those of the source. Unless noted, calls follow the shape of the dose curve; as a rule, active = well fitted curve in the direction sought with a large enough effect in the repeat runs; inconclusive = weak or mixed curves; inactive = no such curve, though single readings can be large; an effect the other way counts as inactive or inconclusive.

Assays:
[1] = target: Thyrotropin receptor (Homo sapiens) (UniProt P16473); assay: qHTS assay to identify small molecule antagonists of the thyroid stimulating hormone receptor (TSHR) signaling pathway (AID 1259385; calls by dose curve; also: nearly all actives have a fitted effect of over 20% in size)
Method in brief: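 Antagonist mode: compound-treated TSHR-expressing HEK293 cells were stimulated with 1.5 ng/mL TSH (final) in presence of Ro20-1724 for 30 min at RT. HTRF cAMP detection after 1 h; each compound tested at 15 concentrations, triplicate.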

[2] = qHTS assay to identify small molecule agonists of the estrogen receptor alpha (ER-alpha) signaling pathway in the presence of an antagonist - cell viability counter screen (AID 1259386);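 also: series mostly up to about 92 µM; cells exposed to compounds for 22 h at 37 °C before the viability read; nearly all actives have a fitted effect of over 30% in size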
Method in brief: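 VM7Luc4E2, stripped-serum pre-culture 5 d; 24hr plating; +ICI-182,780 10.0nM final; cpds 15 conc, 22hr, 37C/5% CO2; CellTiter-Fluor added at 21hr, fluorescence 1hr later.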

[3] = target: Progesterone receptor (Homo sapiens) (UniProt P06401); assay: qHTS assay to identify small molecule agonists of the progesterone receptor (PR) signaling pathway (AID 1346784; calls by dose curve; also: nearly all actives have a fitted effect of over 30% in size; also: potency is read from the fitted curve at half-maximal effect)
Method in brief: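 Cells (PR-UAS-bla HEK 293T, GripTite) were plated in assay medium containing 2% charcoal-stripped FBS and incubated 6 hr. Test compounds in DMSO were added for 16 hr at 37C. FRET substrate was then loaded for 2 hr at room temperature before fluorescence reading.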

[4] = target: Progesterone receptor (Homo sapiens) (UniProt P06401); assay: qHTS assay to identify small molecule antagonists of the progesterone receptor (PR) signaling pathway (AID 1346795; active = well fitted inhibition curve with a large enough effect in the signal ratio in the repeat runs, not every such curve was filed as active; the % refers to the signal ratio)
Method in brief: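 Antagonist mode: compounds tested against 1 nM (final) promegestone stimulation in HEK293T cells expressing PR-UAS-bla reporter, 16 hr at 37C, 5% CO2; beta-lactamase activity detected via B/G FRET substrate after 2 hr at room temperature.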

[5] = qHTS assay to identify small molecule antagonists of the progesterone receptor (PR) signaling pathway - cell viability counter screen (AID 1346798); also: series mostly up to about 92 µM; nearly all actives have a fitted effect of over 50% in size
Method in brief: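 Counter screen for cytotoxicity: viability of PR-UAS-bla HEK293T cells was measured with CellTiter-Glo luminescence following 16 hr compound exposure in the presence of R5020.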

[6] = qHTS assay to identify small molecule agonists of the progesterone receptor (PR) signaling pathway - cell viability counter screen (AID 1346799; calls by dose curve; also: nearly all actives have a fitted effect of over 45% in size)
Method in brief: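 Cells (PR-UAS-bla HEK293T) are plated at 3,000/well in 2% charcoal-stripped FBS medium, rested 6 hr, dosed and incubated 16 hr at 37C. CellTiter-Glo is then added and luminescence measured after 30 min at room temperature.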

[7] = qHTS assay to identify small molecule agonists of the TGF-beta/Smad signaling pathway - cell viability counter screen (AID 1346829); also: top concentration of the series differs between compounds; nearly all actives have a fitted effect of over 45% in size
Method in brief: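 HEK 293T SBE-bla line, 5 hr compound exposure at 37 C, multiplexed CellTiter-Glo viability read by luminescence.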

[8] = qHTS assay to identify small molecule agonists of the TGF-beta/Smad signaling pathway (AID 1346859; active = well fitted activation curve with a large enough effect in the signal ratio in the repeat runs, not every such curve was filed as active; the % refers to the signal ratio; also: series mostly up to about 77 µM)
Method in brief: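 Reporter line: HEK 293T with stably integrated SBE-controlled beta-lactamase. Compound exposure lasts 5 hr at 37 C and 5% CO2; substrate loading follows for 2 hr at room temperature, with emission read at 460 and 530 nm.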

[9] = qHTS assay to identify small molecule antagonists of the TGF-beta/Smad signaling pathway - cell viability counter screen (AID 1346824); also: nearly all actives have a fitted effect of over 50% in size
Method in brief: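 Cytotoxicity counter-screen run in the same wells as the beta-lactamase Smad reporter read: CellTiter-Glo luminescence after 30 min at room temperature. HEK 293T SBE-bla cells had 5 hr compound exposure at 37 C with TGF-beta1 (0.25 ng/mL stock).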

[10] = target: Thyrotropin-releasing hormone receptor (Homo sapiens) (UniProt P34981); assay: qHTS assay to identify small molecule antagonists of the thyrotropin-releasing hormone receptor (TRHR) signaling pathway (AID 1346877; active = well fitted inhibition curve with a large enough effect in the repeat runs, not every such curve was filed as active; also: series mostly up to about 51 µM)
Method in brief: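 Intracellular calcium fluorescence, read kinetically every second over 3 min, reports TRH-evoked signalling in HEK293 cells carrying TRHR. Test compounds were added 5 min ahead of a 1 nM TRH challenge.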
% is scaled to controls: 0 for no effect and ±100 for the full control effect.

Progesterone receptor (Homo sapiens), sequence (P06401 whole entry, looked up): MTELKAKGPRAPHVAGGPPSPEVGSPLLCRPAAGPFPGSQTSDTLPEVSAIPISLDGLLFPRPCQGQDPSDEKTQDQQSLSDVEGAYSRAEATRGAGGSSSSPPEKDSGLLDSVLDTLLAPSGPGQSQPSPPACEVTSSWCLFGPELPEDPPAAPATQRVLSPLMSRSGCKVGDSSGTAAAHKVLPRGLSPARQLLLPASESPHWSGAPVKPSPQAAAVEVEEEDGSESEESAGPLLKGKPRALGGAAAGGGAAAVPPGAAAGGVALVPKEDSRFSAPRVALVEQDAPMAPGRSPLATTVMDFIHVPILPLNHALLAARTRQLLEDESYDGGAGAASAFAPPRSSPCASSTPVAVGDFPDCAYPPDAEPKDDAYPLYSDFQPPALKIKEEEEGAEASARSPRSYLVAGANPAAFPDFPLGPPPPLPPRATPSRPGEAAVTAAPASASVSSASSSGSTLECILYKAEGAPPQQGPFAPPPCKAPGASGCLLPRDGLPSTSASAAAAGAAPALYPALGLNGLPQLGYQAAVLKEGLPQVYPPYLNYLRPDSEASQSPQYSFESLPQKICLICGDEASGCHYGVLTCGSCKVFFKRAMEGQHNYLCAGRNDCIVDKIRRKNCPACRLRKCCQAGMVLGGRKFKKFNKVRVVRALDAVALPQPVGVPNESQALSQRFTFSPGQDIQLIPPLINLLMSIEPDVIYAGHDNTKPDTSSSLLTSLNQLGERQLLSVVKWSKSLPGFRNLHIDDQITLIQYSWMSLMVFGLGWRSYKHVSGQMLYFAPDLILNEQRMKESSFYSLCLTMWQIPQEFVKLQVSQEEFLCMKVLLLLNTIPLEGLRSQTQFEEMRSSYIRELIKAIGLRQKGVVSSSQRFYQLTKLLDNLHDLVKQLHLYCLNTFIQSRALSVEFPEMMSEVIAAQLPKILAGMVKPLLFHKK
Thyrotropin receptor (Homo sapiens), sequence (P16473 whole entry, looked up): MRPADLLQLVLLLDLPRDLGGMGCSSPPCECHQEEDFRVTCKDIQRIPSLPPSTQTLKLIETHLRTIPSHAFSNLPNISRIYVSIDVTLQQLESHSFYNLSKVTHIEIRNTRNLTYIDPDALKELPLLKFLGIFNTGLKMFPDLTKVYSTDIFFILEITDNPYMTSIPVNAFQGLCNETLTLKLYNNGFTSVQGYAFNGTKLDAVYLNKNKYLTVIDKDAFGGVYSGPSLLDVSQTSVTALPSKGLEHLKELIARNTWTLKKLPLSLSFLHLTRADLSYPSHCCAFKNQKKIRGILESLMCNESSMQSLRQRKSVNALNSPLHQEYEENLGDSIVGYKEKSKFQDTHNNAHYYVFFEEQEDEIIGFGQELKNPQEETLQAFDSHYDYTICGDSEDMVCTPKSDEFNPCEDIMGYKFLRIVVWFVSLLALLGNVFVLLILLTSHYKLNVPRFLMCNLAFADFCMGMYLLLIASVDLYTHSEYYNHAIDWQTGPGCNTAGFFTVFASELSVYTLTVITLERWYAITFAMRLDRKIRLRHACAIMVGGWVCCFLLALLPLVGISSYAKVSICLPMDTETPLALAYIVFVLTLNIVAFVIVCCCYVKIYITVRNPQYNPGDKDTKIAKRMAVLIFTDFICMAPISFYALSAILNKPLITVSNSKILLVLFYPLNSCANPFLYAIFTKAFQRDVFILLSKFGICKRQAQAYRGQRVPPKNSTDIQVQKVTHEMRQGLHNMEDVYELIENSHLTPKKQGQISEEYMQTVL
Thyrotropin-releasing hormone receptor (Homo sapiens), sequence (P34981 whole entry, looked up): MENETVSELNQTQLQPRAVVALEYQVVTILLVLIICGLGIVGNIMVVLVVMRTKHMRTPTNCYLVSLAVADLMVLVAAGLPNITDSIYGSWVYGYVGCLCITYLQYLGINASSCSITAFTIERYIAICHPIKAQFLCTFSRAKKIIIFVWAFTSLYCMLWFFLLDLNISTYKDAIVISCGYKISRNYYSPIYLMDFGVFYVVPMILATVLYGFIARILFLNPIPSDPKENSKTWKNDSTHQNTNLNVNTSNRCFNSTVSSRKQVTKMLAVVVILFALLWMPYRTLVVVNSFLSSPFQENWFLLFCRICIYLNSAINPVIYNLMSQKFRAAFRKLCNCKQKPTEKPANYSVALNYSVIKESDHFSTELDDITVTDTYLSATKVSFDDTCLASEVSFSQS

COc1ccc(NC(C)=O)cc1
inactive: Potency [1] | outcome [2] | Potency [3] | Potency [4] | Potency [5] | Potency [6] | outcome [7] | outcome [8]

OCC(O)[C@@H](O)[C@H](O)[C@H](O)CO[C@H]1O[C@H](CO)[C@@H](O)[C@H](O)[C@H]1O (stereo partly drawn)
inactive: Potency [1] | outcome [2] | Potency [3] | Potency [4] | Potency [5] | Potency [6] | outcome [9] | outcome [8] | outcome [10]

Cc1ccccc1Br
inactive: Potency [1] | outcome [2] | Potency [3] | Potency [4] | Potency [5] | Potency [6] | outcome [9] | outcome [8] | outcome [10]

CCCCCOC(=O)Nc1nc(=O)n([C@@H]2O[C@H](C)[C@@H](O)[C@H]2O)cc1F
inactive: Potency [1] | outcome [2] | Potency [3] | Potency [4] | Potency [5] | Potency [6] | outcome [9] | outcome [8]

CCC(=O)c1cccc(Cl)c1
active: Potency [3] 1970 nM
inactive: Potency [1] | outcome [2] | Potency [4] | Potency [5] | outcome [9] | outcome [7] | outcome [8] | outcome [10]

NCCN1CCNC1=O
inactive: Potency [1] | outcome [2] | Potency [3] | Potency [4] | Potency [5] | Potency [6] | outcome [7] | outcome [8]

C#CC(O)C(CC)CCCC (stereo not drawn)
inactive: Potency [1] | outcome [2] | Potency [3] | Potency [4] | Potency [5] | Potency [6] | outcome [9] | outcome [8] | outcome [10]

CN(C)CCOC(c1ccc(Cl)cc1)c1ccccn1 (stereo not drawn)
inactive: Potency [1] | outcome [2] | Potency [3] | Potency [4] | Potency [5] | Potency [6] | outcome [7] | outcome [8] | outcome [10]

NC(=S)Nc1cccc2ccccc12
inactive: activity change, negative = inhibition [1] 2.83% [at 8.39 µM] | activity change, negative = cytotoxicity [2] 0.0918% [at 8.39 µM] | activation [3] -0.12% [at 8.39 µM] | activity change, negative = inhibition [4] -2.03% [at 8.39 µM] | activity change, negative = cytotoxicity [5] -13.4% [at 8.39 µM] | activity change, negative = cytotoxicity [6] -0.848% [at 8.39 µM] | viability change, negative = cytotoxic [9] 11.5% [at 6.97 µM] | activity change, negative = cytotoxicity [7] -4.69% [at 6.97 µM] | activation [8] -0.913% [at 6.97 µM] | activity, negative = inhibition [10] -0.447% [at 4.65 µM]

COc1cccc(OC)c1
inactive: Potency [1] | outcome [2] | Potency [3] | Potency [4] | Potency [5] | Potency [6] | outcome [7] | outcome [8] | outcome [10]

NS(=O)(=O)c1cc2c(cc1Cl)NC(CSCc1ccccc1)=NS2(=O)=O
inactive: Potency [1] | outcome [2] | Potency [3] | Potency [4] | Potency [5] | Potency [6] | outcome [9] | outcome [8] | outcome [10]

C=CCOc1nc(OCC=C)nc(OCC=C)n1
inactive: Potency [1] | outcome [2] | Potency [3] | Potency [4] | Potency [5] | Potency [6] | outcome [8] | outcome [10]

O=C1OC(=O)c2cc([N+](=O)[O-])ccc21
inactive: Potency [1] | outcome [2] | Potency [3] | Potency [4] | Potency [5] | Potency [6] | outcome [9] | outcome [7] | outcome [8] | outcome [10]

CC/C=C\C#N
inactive: Potency [1] | outcome [2] | Potency [3] | Potency [4] | Potency [5] | Potency [6] | outcome [7] | outcome [8] | outcome [10]

O=C(O)c1cccc(C(=O)O)n1
inactive: Potency [1] | outcome [2] | Potency [3] | Potency [4] | Potency [5] | outcome [9] | outcome [7] | outcome [8] | outcome [10]

O=C(O)c1ccc[n+]([O-])c1
inactive: Potency [1] | outcome [2] | Potency [3] | Potency [4] | Potency [5] | Potency [6] | outcome [9] | outcome [7] | outcome [8] | outcome [10]

CC(=O)CCc1ccc(O)cc1
inactive: Potency [1] | outcome [2] | Potency [3] | Potency [4] | Potency [5] | Potency [6] | outcome [9] | outcome [7] | outcome [8] | outcome [10]

Nc1nc2c(ncn2CCC(CO)CO)c(=O)[nH]1
inactive: Potency [1] | outcome [2] | Potency [3] | Potency [4] | Potency [5] | Potency [6] | outcome [9] | outcome [7] | outcome [8] | outcome [10]

OCc1ccccn1
inactive: Potency [1] | outcome [2] | Potency [3] | Potency [4] | Potency [5] | Potency [6] | outcome [9] | outcome [8]

CCCCCCCCCCCCCCCCCC(=O)OCCCCCCCCCCCCCC(C)C
inactive: Potency [1] | outcome [2] | Potency [3] | Potency [4] | Potency [5] | Potency [6] | outcome [9] | outcome [7] | outcome [8] | outcome [10]

N#CCc1ccccc1[N+](=O)[O-]
inactive: Potency [1] | outcome [2] | Potency [3] | Potency [4] | Potency [5] | outcome [9] | outcome [7] | outcome [8] | outcome [10]

C=C(C)C(=O)OCCCCCCCCCCCCCCCCCC
inactive: activity change, negative = inhibition [1] 0.559% [at 19 µM] | activity change, negative = cytotoxicity [2] -3.47% [at 19 µM] | activation [3] 1.29% [at 19 µM] | activity change, negative = inhibition [4] -2.15% [at 18.9 µM] | activity change, negative = cytotoxicity [5] 16.4% [at 18.9 µM] | activity change, negative = cytotoxicity [6] 3.91% [at 19 µM] | viability change, negative = cytotoxic [9] 11% [at 15.8 µM] | activation [8] 6.67% [at 15.8 µM] | activity, negative = inhibition [10] -4.03% [at 10.5 µM]

CCCCC1CCCCC(=O)O1 (stereo not drawn)
inactive: Potency [1] | outcome [2] | Potency [3] | Potency [4] | Potency [5] | Potency [6] | outcome [7] | outcome [8] | outcome [10]

CC1CCN(CCCC(=O)c2ccc(F)cc2)CC1
inactive: Potency [1] | outcome [2] | Potency [3] | Potency [4] | Potency [5] | Potency [6] | outcome [9] | outcome [7] | outcome [8] | outcome [10]
